# Source: publication PMC6451091, “NextPBM: a platform to study cell-specific transcription factor binding and cooperativity”
# In all, about 3,700 sequences were measured (“z-score”: median about 4, highest 2% from about 8.4 on). Shown is part of a subset that was picked to be rich in the highest values.
# Legend:
# [1] = biological target: PU.1 (IVT) (UniProt P17947 1-270); experiment: protein-binding microarray (PBM); 20 mM HEPES pH 7.9, 100 mM NaCl, 1 mM DTT, 0.2 mg/mL BSA, 0.02% Triton X-100, 2% milk, 0.4 mg/mL salmon testes DNA; 1 h; temperature not stated; high values mean tight binding; conditions: dsDNA, one strand shown
# Procedure, shortened: (§1)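 Binding is given as a z-score derived from scanned fluorescence that was normalised by linear regression. To obtain it, full-length untagged PU.1 from coupled human in vitro transcription/translation was applied for 1 h to custom double-stranded DNA microarrays of 20-bp genomic sites and single-nucleotide variants, using 10 probes per site with 5 in each orientation. The binding buffer was HEPES pH 7.9 with 100 mM NaCl, 2% milk and salmon testes DNA, and detection used anti-PU.1 and then a fluorescent secondary antibody.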
# [2] = biological target: PU.1 (IVT) (UniProt P17947 1-270); experiment: as above; conditions: dsDNA, one strand shown; remark: listed apart in the source
# Procedure, shortened: as §1
Sequence,binding signal [1] [z-score],binding signal [2] [z-score]
GCCTAGCACAAAAAAAGGAAGTGAAAGTAGTGCTAGGTCTTGATTCGCTTGACGCTGCTG,6.78,–
GCCTAGCACGGTGGGAGGAAGTGATCGGTGTGCTAGGTCTTGATTCGCTTGACGCTGCTG,–,3.72
GCCTAGCACGAAAAGGGGAAGTGAGGGATGTGCTAGGTCTTGATTCGCTTGACGCTGCTG,7.81,–
GCCTAGCACGAAAAAAGGAAGTTGCACAGGTGCTAGGTCTTGATTCGCTTGACGCTGCTG,6.42,–
GCCTAGCACTGGGAGGAGAAGTGAAACCTGTGCTAGGTCTTGATTCGCTTGACGCTGCTG,1.37,–
GCCTAGCACTGAAAGAGGAATTGCAACCAGTGCTAGGTCTTGATTCGCTTGACGCTGCTG,2.04,–
GCCTAGCACGAAAAGAGGAAGTCTGAAAAGTGCTAGGTCTTGATTCGCTTGACGCTGCTG,7.48,–
GCCTAGCACGAAAAGAGGAAGTGAAGTTAGTGCTAGGTCTTGATTCGCTTGACGCTGCTG,8.28,–
GCCTAGCACGAAAAGAGGAAGTTAAAGAAGTGCTAGGTCTTGATTCGCTTGACGCTGCTG,8.52,–
GCCTAGCACAGTTGGAGGAAGTGGCACTTGTGCTAGGTCTTGATTCGCTTGACGCTGCTG,2.78,–
GCCTAGCACGAAAACAGGAAGTGGGGATGGTGCTAGGTCTTGATTCGCTTGACGCTGCTG,7.43,–
GCCTAGCACCAAAGAAGGAAGTGAAACTGGTGCTAGGTCTTGATTCGCTTGACGCTGCTG,4.74,–
GCCTAGCACCAAAAGAGGAAGTTGGCAAAGTGCTAGGTCTTGATTCGCTTGACGCTGCTG,8.72,–
GCCTAGCACCAAAAGAGGAAGTCAAGCTGGTGCTAGGTCTTGATTCGCTTGACGCTGCTG,7.88,–
GCCTAGCACCAAAAGAGGAAGTCAGAGAGGTGCTAGGTCTTGATTCGCTTGACGCTGCTG,7.94,–
GCCTAGCACCAAAAGAGGAAGTGAAGCTGGTGCTAGGTCTTGATTCGCTTGACGCTGCTG,8.37,–
GCCTAGCACCAAAAGAGGAACTGCTGCTGGTGCTAGGTCTTGATTCGCTTGACGCTGCTG,6.83,–
GCCTAGCACCAAAAGAGGAAGTGGTGAAAGTGCTAGGTCTTGATTCGCTTGACGCTGCTG,8.4,–
GCCTAGCACCAAAAGAGGAAGTGGTATCAGTGCTAGGTCTTGATTCGCTTGACGCTGCTG,8.24,–
GCCTAGCACCAAAAGAGGAAGTGGCATATGTGCTAGGTCTTGATTCGCTTGACGCTGCTG,8.01,–
GCCTAGCACTGAGAGAGGAAGTAACTTAAGTGCTAGGTCTTGATTCGCTTGACGCTGCTG,–,5.44

Sequence,binding signal [1] [z-score],binding signal [2] [z-score]
GCCTAGCACCTGCCAGGGAAGTGAAATCAGTGCTAGGTCTTGATTCGCTTGACGCTGCTG,1.1,–
GCCTAGCACGAGAAGAGGAAGTGAGATCTGTGCTAGGTCTTGATTCGCTTGACGCTGCTG,6.45,–
GCCTAGCACAAAAAGAGGAAGAGGGGACAGTGCTAGGTCTTGATTCGCTTGACGCTGCTG,5.23,–
GCCTAGCACAAAAAGGGGAAGTGACATAAGTGCTAGGTCTTGATTCGCTTGACGCTGCTG,8.47,–
GCCTAGCACAAAAAAGGGAAGTGACATACGTGCTAGGTCTTGATTCGCTTGACGCTGCTG,7.76,–
GCCTAGCACAAAAAAGGGAAGTGATTTAAGTGCTAGGTCTTGATTCGCTTGACGCTGCTG,8.59,–
GCCTAGCACAAAGTGGGGAAGTGACAAAAGTGCTAGGTCTTGATTCGCTTGACGCTGCTG,–,3.36
GCCTAGCACAAAAAAGGGAAGTGCCATAAGTGCTAGGTCTTGATTCGCTTGACGCTGCTG,7.55,–
GCCTAGCACAAAAAAGGGAAGTGAAAATAGTGCTAGGTCTTGATTCGCTTGACGCTGCTG,7.69,–
GCCTAGCACGAAAAGAGGAACCGTATGGTGTGCTAGGTCTTGATTCGCTTGACGCTGCTG,5.79,–
GCCTAGCACTAAAAGAGGAAGAGGAAGAAGTGCTAGGTCTTGATTCGCTTGACGCTGCTG,–,5.75
GCCTAGCACTAAAAGAGGAAGTGCATTCAGTGCTAGGTCTTGATTCGCTTGACGCTGCTG,8.5,–
GCCTAGCACTAAAAGAGGAAGTGCAACCAGTGCTAGGTCTTGATTCGCTTGACGCTGCTG,8.29,–
GCCTAGCACTAAAAGAGGAAGTAGGAATAGTGCTAGGTCTTGATTCGCTTGACGCTGCTG,8.36,–
GCCTAGCACTAAAAGAGGAAGTAGCCAAAGTGCTAGGTCTTGATTCGCTTGACGCTGCTG,8.23,–
GCCTAGCACTAAAAGAGGAAGTGACCTCAGTGCTAGGTCTTGATTCGCTTGACGCTGCTG,7.82,–
GCCTAGCACAGCAGGAGGAAGTGGGTGGAGTGCTAGGTCTTGATTCGCTTGACGCTGCTG,–,3.97
GCCTAGCACAAAAAAAGGAAATGAAATTAGTGCTAGGTCTTGATTCGCTTGACGCTGCTG,3.65,–
GCCTAGCACCAAAAGAGGAAGAGTCTGACGTGCTAGGTCTTGATTCGCTTGACGCTGCTG,4.26,–
GCCTAGCACACAAAAAGGAACTGTTCCCCGTGCTAGGTCTTGATTCGCTTGACGCTGCTG,2.27,–
